LRH-1 inv ag = inverse agonists of human LRH-1 (NR5A2); HEK293T StAR-luciferase reporter, LRH-1 transfected, 24 h; inhibition, % at 3.6 µM; actives 0.13% (n = 360,000); AID 602396;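 active = inhibition above the mean inhibition of all tested compounds plus 3 SD, cut at about 73% in these data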
GalR3 antagonist = blocks the human galanin receptor 3. O60755. HEK293 GalR3-CNG cAMP membrane potential fluorescence; galR3 body fused to GalR1 C-terminus. inhibition, % at 3 µM. actives 0.44% (n = 360,000). AID 651719;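 active = inhibition above the screen-wide average plus 3 SD, cut at about 13% in these data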;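 note: forskolin and galanin both at EC90 stimulate the cells; cAMP rise reported by CNG channel membrane potential dye signal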
NCOA1 inh = inhibitors of human steroid receptor coactivator 1 (SRC1). Q15788. HEK293 GAL4-SRC1 luciferase reporter, luminescence. inhibition, % at 3.6 µM. actives 0.12% (n = 360,000);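 active = inhibition above the campaign mean plus 3 SD, with each screening campaign given its own cutoff, cut at about 60% in these data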
Target sequence (Q15788 whole entry, looked up, the tested form may be a part): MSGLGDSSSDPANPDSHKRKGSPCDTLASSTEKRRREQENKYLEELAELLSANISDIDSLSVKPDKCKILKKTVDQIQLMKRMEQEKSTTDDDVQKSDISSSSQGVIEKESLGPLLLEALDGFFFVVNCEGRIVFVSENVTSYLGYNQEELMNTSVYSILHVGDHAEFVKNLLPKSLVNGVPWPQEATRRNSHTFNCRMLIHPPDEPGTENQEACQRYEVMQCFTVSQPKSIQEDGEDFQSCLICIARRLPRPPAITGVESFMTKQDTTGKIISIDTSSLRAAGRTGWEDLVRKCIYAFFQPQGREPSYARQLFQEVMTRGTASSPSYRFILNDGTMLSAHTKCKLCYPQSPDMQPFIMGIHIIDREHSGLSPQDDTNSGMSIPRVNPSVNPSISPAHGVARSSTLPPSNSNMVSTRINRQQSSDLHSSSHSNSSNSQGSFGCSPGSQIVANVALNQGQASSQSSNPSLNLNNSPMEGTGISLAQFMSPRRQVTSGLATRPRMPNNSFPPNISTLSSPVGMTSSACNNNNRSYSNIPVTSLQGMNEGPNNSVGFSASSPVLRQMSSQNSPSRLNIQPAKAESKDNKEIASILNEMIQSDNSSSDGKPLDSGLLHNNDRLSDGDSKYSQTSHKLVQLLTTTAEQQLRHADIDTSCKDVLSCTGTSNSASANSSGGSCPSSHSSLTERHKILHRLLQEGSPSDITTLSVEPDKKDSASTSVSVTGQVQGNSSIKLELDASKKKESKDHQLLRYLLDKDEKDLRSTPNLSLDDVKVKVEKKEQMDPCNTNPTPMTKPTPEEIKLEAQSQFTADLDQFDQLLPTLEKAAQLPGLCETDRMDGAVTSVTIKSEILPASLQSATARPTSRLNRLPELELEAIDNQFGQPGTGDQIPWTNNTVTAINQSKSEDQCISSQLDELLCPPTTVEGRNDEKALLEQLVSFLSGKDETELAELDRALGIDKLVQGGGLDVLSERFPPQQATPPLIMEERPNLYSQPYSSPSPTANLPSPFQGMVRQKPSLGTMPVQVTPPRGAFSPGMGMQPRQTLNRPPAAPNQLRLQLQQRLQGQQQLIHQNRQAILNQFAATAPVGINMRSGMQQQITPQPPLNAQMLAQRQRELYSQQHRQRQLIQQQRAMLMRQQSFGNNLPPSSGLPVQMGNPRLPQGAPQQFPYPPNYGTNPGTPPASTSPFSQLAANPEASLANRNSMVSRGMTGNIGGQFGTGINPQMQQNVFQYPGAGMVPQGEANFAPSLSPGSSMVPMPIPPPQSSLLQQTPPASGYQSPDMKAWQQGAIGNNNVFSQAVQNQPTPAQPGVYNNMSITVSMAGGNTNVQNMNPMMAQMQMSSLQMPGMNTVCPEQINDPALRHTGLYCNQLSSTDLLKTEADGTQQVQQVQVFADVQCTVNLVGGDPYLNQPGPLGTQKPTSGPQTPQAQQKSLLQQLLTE
SRC2 inh = human SRC2 (NCOA2) inhibition; AID 651957; actives 0.17% (n = 370,000); Q15596; inhibition, % at 9 µM; HEK293 GAL4-SRC2 luciferase reporter, luminescence;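 active = inhibition above the mean inhibition of all tested compounds plus 3 SD, set per campaign, cut at about 52% in these data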
NR2F2 inh = inhibitors of human COUP-TFII (NR2F2); P24468; HEK293T NGFI-A luciferase reporter, luminescence; inhibition, % at 8.6 µM; actives 0.7% (n = 370,000); AID 686940;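 active = inhibition above a per-plate cutoff, mean inhibition of test wells between control levels plus 3 SD, cut at about 38% in these data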;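 note: cells cotransfected with COUP-TFII expression vector driving the NGFI-A reporter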
NCOA3 inh = inhibitors of human steroid receptor coactivator 3 (SRC3); Q9Y6Q9; HEK293 GAL4-SRC3 luciferase reporter, luminescence; inhibition, % at 3.6 µM; actives 0.17% (n = 360,000);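 active = inhibition above a per-campaign cutoff, the mean of all compounds plus 3 SD, cut at about 60% in these data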;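 note: higher means less SRC3-driven luciferase light from the GAL4 reporter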
Each line names hits and unclear results; the compound was inactive in the other large screens. Only some compounds are listed: those with a hit (about 1.1% of all), similar ones and a draw of the others.

Cc1ccc(-c2cc(C(=O)NN=Cc3cccc(OCc4ccccc4)c3)[nH]n2)cc1C	none (no result: LRH-1 inv ag, GalR3 antagonist, NCOA1 inh, NCOA3 inh)
FC(F)(F)c1cccc(N2CCN(C(=S)Nc3nccc4ccccc34)CC2)c1	none (no result: LRH-1 inv ag, GalR3 antagonist, NCOA1 inh, SRC2 inh, NCOA3 inh)
O=C(NCCc1ccccc1)OCc1cn(Cc2ccccc2F)nn1	none (no result: LRH-1 inv ag, GalR3 antagonist, NCOA1 inh, NCOA3 inh)
O=C(O)CCSc1nnc(-c2ccc3c(c2)OCO3)o1	SRC2 inh 70
N#Cc1cccc(NC(=O)OCCN2C(=O)CCC23CCC(c2ccc(Cl)cc2)CC3)c1 (configuration not stated)	none (no result: LRH-1 inv ag, GalR3 antagonist, NCOA1 inh, NCOA3 inh)
COc1cccc2c1C(=O)c1c(O)c3c(c(O)c1C2=O)C[C@@](O)(C(=O)CO)C[C@@H]3O[C@H]1C[C@H](N)[C@@H](O)[C@H](C)O1	LRH-1 inv ag 89 (no result: GalR3 antagonist, SRC2 inh, NR2F2 inh)
CC(C)(C)c1ccc(C(O)c2ncc(-c3ccccc3)[nH]2)cc1 (configuration not stated)	none
Nc1nc(N)nc(-c2cc(O)ccc2O)n1	NCOA1 inh 71
COc1cccc2c1C(CO)N1C(C#N)C3CC(C(=O)O)C(C1C2)N3C (configuration not stated)	LRH-1 inv ag 101.5, NCOA1 inh 86.7, SRC2 inh 54.9, NCOA3 inh 85.7
COc1ccc(OC)c(-n2c(-c3cc(-c4ccc(F)cc4)n[nH]3)n[nH]c2=S)c1	GalR3 antagonist 15
Cc1[nH]c(=O)c(C(=O)/C=C/c2ccccc2F)c2c1CCCC2	NCOA1 inh 62, SRC2 inh 61, NCOA3 inh 87
O=C(CSc1nc2ccccc2nc1N1CCCCC1)N1CCN(S(=O)(=O)c2cc(Cl)ccc2Cl)CC1	none (no result: LRH-1 inv ag, GalR3 antagonist, NCOA1 inh, NCOA3 inh)
C=C(C)COc1ccc(-c2[nH]ncc2-c2ccc(OC)cc2)c(O)c1	none
O=C(Nc1nnc(-c2cccnc2)s1)c1cnc2ccccc2c1	none (no result: LRH-1 inv ag, GalR3 antagonist, NCOA1 inh, NCOA3 inh)
Oc1ccccc1N=Nc1nc(-c2ccccc2)c(-c2ccccc2)[nH]1	LRH-1 inv ag 98, NCOA1 inh 74, NCOA3 inh 87
CN(C)C(=O)COc1ccc2ccc(=O)oc2c1	none
O=c1c2c(n3nnnc3n1-c1ccccc1)-c1ccccc1CC21CCCC1	GalR3 antagonist 14.5
CCOC(=O)c1ccc(N=Cc2cnc(N)nc2N)cc1	LRH-1 inv ag 88
Oc1ccccc1N=Nc1ccccc1O	NCOA3 inh 69.0
COc1ccc(C2C(C(=O)Nc3ccc(F)cc3F)CCC(=O)N2c2ccc(OC)cc2)cc1 (configuration not stated)	none (no result: LRH-1 inv ag, GalR3 antagonist, NCOA1 inh, NCOA3 inh)
COc1ccc(NC(=O)C2CCN(c3nc(-c4ccc(OC)cc4)no3)CC2)cc1	none (no result: GalR3 antagonist)
Cc1cc(C)c(C(=O)/C=C/c2cccc3ccccc23)c(=O)[nH]1	SRC2 inh 66, NCOA3 inh 78
OCCN1CCN(CC(O)COc2ccc(C34CC5CC(CC(C5)C3)C4)cc2)CC1 (configuration not stated)	none
COc1ccc(S[C@]2(C(=O)N(C)C)CC(=O)N(C(=O)c3ccccc3)[C@@H]2c2ccc(OC)cc2)cc1	none (no result: LRH-1 inv ag, GalR3 antagonist, NCOA1 inh, NCOA3 inh)
Brc1ccc(N/N=C(/N=Nc2nn[nH]n2)c2ccccc2)cc1	NCOA3 inh 63
CC(=O)n1cc(N(C(=O)CCl)c2ccc(C)cc2)c2ccccc21	SRC2 inh 60.5
COc1ccc(Cl)cc1C(=O)Nc1nc2ccccc2[nH]1	SRC2 inh 54.3
O=C(Nc1nc(-c2ccccc2)cs1)c1ccc(N2CCOCC2)c([N+](=O)[O-])c1	NCOA1 inh 64, NCOA3 inh 76 (no result: GalR3 antagonist, SRC2 inh, NR2F2 inh)
O=C(c1ccccc1C(F)(F)F)N1CCC(Oc2cccnc2)CC1	none (no result: LRH-1 inv ag, GalR3 antagonist, NCOA1 inh, NCOA3 inh)
C[C@@H]1CN([C@H](C)CO)C(=O)c2cc(NC(=O)Nc3ccccc3)ccc2O[C@@H](C)CCCCO[C@H]1CN(C)S(=O)(=O)c1ccc(F)cc1	none (no result: LRH-1 inv ag, GalR3 antagonist, NCOA1 inh, SRC2 inh, NCOA3 inh)
CC1CC(C)CN(S(=O)(=O)c2ccc(C(=O)NCCCn3ccnc3)cc2)C1 (configuration not stated)	LRH-1 inv ag 84, NCOA3 inh 62 (no result: GalR3 antagonist, SRC2 inh, NR2F2 inh)
Cc1cc(C)nc(N2CCC(C(=O)N(C)CCc3ccccc3)CC2)n1	none (no result: LRH-1 inv ag, GalR3 antagonist, NCOA1 inh, NCOA3 inh)
O=[N+]([O-])c1ccc(O)c(/C=N/Nc2nc3ccccc3[nH]2)c1	LRH-1 inv ag 91, NCOA3 inh 64
Cc1ccc(O)c(N=Nc2nccs2)c1	LRH-1 inv ag 83, NCOA1 inh 73, NCOA3 inh 64
CC(C)c1ccc(CC(=O)N2CCC2(C)C(=O)NCC(C)(C)C)cc1 (configuration not stated)	none
O=C(NC1CCCCC1)C(c1cccnc1)N(C(=O)CCl)c1ccccc1Cl (configuration not stated)	SRC2 inh 59
N#CC1=C(N)C(C#N)(C#N)C(c2cccnc2)C2CC(c3ccccc3)CC=C12 (configuration not stated)	NCOA1 inh 65, NCOA3 inh 62 (no result: GalR3 antagonist, SRC2 inh, NR2F2 inh)
CCCCNC(=O)NS(=O)(=O)c1ccc(NC(=O)CSc2nnc(-c3cccs3)n2-c2ccc(OC)cc2)cc1	none (no result: LRH-1 inv ag, GalR3 antagonist, NCOA1 inh, NCOA3 inh)
COCC#Cc1ccc(CC[C@H]2O[C@H]3CC[C@@H](CO)O[C@H]3C[C@H]2n2cc(C3CC3)nn2)cc1	none (no result: LRH-1 inv ag, GalR3 antagonist, NCOA1 inh, NCOA3 inh)
CCOc1ccc(NC(=O)NCCCn2c(C)nc3cc(C)c(C)cc32)cc1	none
Cc1ccc(C)c(N2CCN(C(=O)C3CCCN(S(=O)(=O)c4c(C)noc4C)C3)CC2)c1 (configuration not stated)	none (no result: GalR3 antagonist)
O=C(c1cccc(F)c1F)N1CCCC(c2nc(-c3cccs3)no2)C1 (configuration not stated)	none (no result: LRH-1 inv ag, GalR3 antagonist, NCOA1 inh, NCOA3 inh)
Cc1ccc(-c2c(C(=O)NC3CCCC3)oc(=O)c3ccccc23)cc1	none (no result: LRH-1 inv ag, GalR3 antagonist, NCOA1 inh, NCOA3 inh)
COC(=O)[C@]12C[C@H](CC(=O)NCC3CCCCC3)C(=O)N(Cc3ccco3)C1=C[C@H](C1CCCC1)O[C@@H]2C	none (no result: LRH-1 inv ag, GalR3 antagonist, NCOA1 inh, NCOA3 inh)
CN[C@H]1C[C@H]2c3[nH]c4c(-c5ccc6c(c5)OCO6)cccc4c3CCN2C[C@H]1[C@H](C)O	none (no result: LRH-1 inv ag, GalR3 antagonist, NCOA1 inh, NCOA3 inh)
CCCCCCCCN1C(=O)[C@@H](CC(=O)NCc2ccc(OC)c(OC)c2)C[C@@]2(C(=O)OC)C1=C[C@H](COCc1ccccc1)O[C@@H]2C	none (no result: LRH-1 inv ag, GalR3 antagonist, NCOA1 inh, NCOA3 inh)
COC(=O)CSc1nnc(-c2ccc(NS(=O)(=O)c3ccc(C)c(C)c3)cc2)o1	none (no result: LRH-1 inv ag, GalR3 antagonist, NCOA1 inh, NCOA3 inh)
COC(=O)[C@]12C[C@H](CC(=O)NCCCN3CCCC3=O)C(=O)N(Cc3ccc(Cl)cc3Cl)C1=C[C@H](COCc1ccccc1)O[C@@H]2C	none (no result: LRH-1 inv ag, GalR3 antagonist, NCOA1 inh, NCOA3 inh)
NC(=O)C1CCN(c2nc(-c3ccc4c(c3)CCO4)cs2)CC1	none (no result: LRH-1 inv ag, GalR3 antagonist, NCOA1 inh, SRC2 inh, NCOA3 inh)
C[C@@H]1[C@@H](c2ccccc2)c2cc3ccccc3nc2-c2nc3ccccc3cc2[C@@H]1C(=O)N1CCCC1	none (no result: LRH-1 inv ag, GalR3 antagonist, NCOA1 inh, NCOA3 inh)
CN1Cc2nnn(Cc3ccccc3)c2-c2ccccc2S1(=O)=O	none (no result: LRH-1 inv ag, GalR3 antagonist, NCOA1 inh, NCOA3 inh)
O=C1c2c(O)ccc(O)c2C(=O)c2c(NCCNCCO)ccc(NCCNCCO)c21	NCOA1 inh 65
Cn1cc([N+](=O)[O-])c(C(=O)Nc2cc(Oc3ccccc3)cc([N+](=O)[O-])c2)n1	none
COc1ccc(NC(=O)C2(C)Cc3c(-c4cccc(C(F)(F)F)c4)ccnc3O2)cn1 (configuration not stated)	SRC2 inh 71.3
COc1ccc(Cc2nnc(N/N=C/c3ccc(O)cc3)[nH]c2=O)cc1OC	SRC2 inh 53, NCOA3 inh 69
COc1cccc(CN(C)C(=O)c2cccc(NC(=O)CC3SC(N4CCCCC4)=NC3=O)c2)c1OC (configuration not stated)	none
CC[n+]1c(/C=C/c2ccc(OC)c(OC)c2)ccc2ccccc21	none
CCC(=O)Nc1cc2nn(-c3ccc(C)cc3)nc2cc1C	NR2F2 inh 46
COc1ccc(C2c3c(-c4ccccc4O)n[nH]c3C(=O)N2Cc2ccco2)cc1OC (configuration not stated)	none
CC(C)C[C@H]1COc2cc(Br)ccc2S(=O)(=O)N1Cc1cn(Cc2ccc(F)cc2)nn1	none (no result: LRH-1 inv ag, GalR3 antagonist, NCOA1 inh, NCOA3 inh)
